In all, about 24,000 sequences were measured (“enrichment r”: median about 0.99, highest 2% from about 3.7 on). The sample holds the highest values, similar sequences and a random draw of the others, so the mix is not that of the screen.
T1: UNK ZnF1-3 (human, UniProt Q9C0B0 31-174)
T1 sequence: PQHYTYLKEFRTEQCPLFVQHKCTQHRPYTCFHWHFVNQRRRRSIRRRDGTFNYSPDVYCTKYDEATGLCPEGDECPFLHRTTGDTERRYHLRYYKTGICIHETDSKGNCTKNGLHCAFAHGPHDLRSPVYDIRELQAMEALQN

B1: chr8:117878989:117878990:-_ENSG00000164754_ENST00000297338|hu_hu|hu_hu_hu_mus_True|8_8 (ssRNA)
RNA: GGGAGUUCUACAGUCCGACGAUCCCAGAGGCCCUCGUUUACUGAGGACAAAAUGUGCGUAGAACAUUUUUCUUAUUUGCUAUGAAAUAAGAAGAAACCUGGAUCUCGGCGGGGAGCCGGGAGGGGUUGGGUGGCCCGGGAGGGCAACAGAGGAUUGAGCAUCA
B2: chr3:100058692:100058693:+_ENSG00000114021_ENST00000480073|hu_mus|motif|central (ssRNA)
RNA: GGGAGUUCUACAGUCCGACGAUCAUAGUCAGGAAAGUAGGUUGUUCCAUAUGGAGAAUUGAAGCACUCAGGCAGAGAAACGGUGUUGGCACCUUGCUUUGCUGCCUCCCGCACUAGGCUACAAGCCCGGGUAAGGUUAUCUGACAACAGAGGAUUGAGCAUCA
B3: chr10:1038552:1038553:+_ENSG00000107937_ENST00000545048|hu_hu|FALSE|FALSE (ssRNA)
RNA: GGGAGUUCUACAGUCCGACGAUCCAUAGAACGGAUGAAUAUCAUCCAAUUUGGGGAAAUCUGUUAGAAUUUGUGAAAGUCUAUCAUGGUAAUUCUGUUGAGUAAAUUUGACUUUUCUCAUGUAAAAAUGUCUAAUGCGAUGUACAACAGAGGAUUGAGCAUCA
B4: chr9:91931296:91931297:+_ENSG00000123975_ENST00000314355|hu_hu|hu_hu_hu_mus_True|48_108 (ssRNA)
RNA: GGGAGUUCUACAGUCCGACGAUCAGAUUGACGAUCCCCAGCUGCACUUCAUUUUUGUUGUUCUUUUGGAAGAGGUCGUCUAAAGAGAAGAAUAUGUGGUUCUGGCUCAUGAAUCAUGUAAUGAACCCAUCCUAGACUCUGUUGCAACAGAGGAUUGAGCAUCA
B5: chr2:62103349:62103350:-_ENSG00000115484_ENST00000544079|hu_mus|motif|central (ssRNA)
RNA: GGGAGUUCUACAGUCCGACGAUCAAUAUAGGCUCUCUCCUCUCGAAGCACUCGAUCCAUCUGGGCAUAGUCAGAUACGGCGGUUUGAUUAUCCAUAUCUGUUUUAGGAGCAGAUAAGCAAAACUGAAUAAGCCCAAUCUUAGCCAACAGAGGAUUGAGCAUCA
B6: chr7:93623566:93623567:-_ENSG00000105829_ENST00000222547|hu_hu|FALSE|FALSE (ssRNA)
RNA: GGGAGUUCUACAGUCCGACGAUCGAACAAAUUCCAAAUUCACAAUUACAUGCAUCACCUCAGUUUAAUAAUCCAAUAAAUGAUAAAAAAGACAAAUAAAGAAAACAGCAUCAUAUAGCACAGCAGCUUUGUUUGGCUCCCUCUCAACAGAGGAUUGAGCAUCA
B7: chr20:57486015:57486016:+_ENSG00000087460_ENST00000306090|hu_mus|FALSE|FALSE (ssRNA)
RNA: GGGAGUUCUACAGUCCGACGAUCCCUUUUUUUUCUUUUUCUUCUGUAGGCCGCCUUAAGCUUACUAAAUUUGGAACAUCUAAGCAAGCUGAAGGGAAGAGGGGUUUUUCAGAAUCACUGGGGGAAAAAGGAAAGGUUGCGGUGCAACAGAGGAUUGAGCAUCA
B8: 203424622_203424742_3669_3pUTR_ENSG00000204217_ENST00000374580|human|control|control (ssRNA)
RNA: GGGAGUUCUACAGUCCGACGAUCUUUUAUUUUUAAACAUCUUCUGCAUGUUUAAAUGAUGCAAAAAAUAAUUUCACUCCAUAGGCUUGAAAACAUUUCACAGACAGUUCAUUCCUAUAUCUUUAGACACCAUGGUUGUAGCAGCAACAGAGGAUUGAGCAUCA
B9: chr2:170668292:170668293:+_ENSG00000138385_ENST00000260956|hu_mus|motif|central (ssRNA)
RNA: GGGAGUUCUACAGUCCGACGAUCACCUAAUUCGCUUUUCUUUUUAAAAGCUUCUGAAGACAAAAAGCAGCUUAAAAUCGGACGGAGGAAUAAAAACACUGCUUACUAAAUAAACUACUUGUCUCUAGCACCAUUUUCUCUUUUCAACAGAGGAUUGAGCAUCA
B10: chr19:41288892:41288893:-_ENSMUSG00000025016_ENSMUST00000025989|mus_mus|motif|central (ssRNA)
RNA: GGGAGUUCUACAGUCCGACGAUCUGGAUGGAACUGAGAAAGCUGGUUAAUUUUAAGAUAAAUAAAUGAGGUUGAUCCAAACGGAGAUUAAGAUGACAGCAGAUAUAUUCCAUGCAGAAUUGAAUAGCUUUUAAUUUUGUUUUUCAACAGAGGAUUGAGCAUCA
B11: chr1:35650007:35650008:-_ENSG00000116560_ENST00000357214|hu_hu|motif|central (ssRNA)
RNA: GGGAGUUCUACAGUCCGACGAUCAUCCAUAAAAAGAUAGCUUUCUUACUAAAAUGCAAGAAUUUAAAAGAUUGGUAUCGGAACAAAAAAACAAAACAAACUGGAAUGAAAGCCUAAAUAUCACAUCUAAAAUCGGGGUUUUUUCAACAGAGGAUUGAGCAUCA
B12: chr6:136599331:136599332:-_ENSG00000029363_ENST00000527536|hu_mus|motif|central (ssRNA)
RNA: GGGAGUUCUACAGUCCGACGAUCGGGGGCAUCUGAGCAUGAUGAACUCUGACUGGGUGGUGUAGCAAUAGGUGAAGGACGGUGAGGUGACCUUGGACUAUUAUCAUAAGCUGAAAGGCCAGGCCAAAUAUCACCAGAAGUAGCCAACAGAGGAUUGAGCAUCA
B13: chr15:40462788:40462789:+_ENSG00000156970_ENST00000287598|hu_mus|FALSE|FALSE (ssRNA)
RNA: GGGAGUUCUACAGUCCGACGAUCAAAGCGGGGGUCAUUAUAAUAGCGCGUCUCUCCUUGGAGUGCUUCUAUCGCUCUCUCCACUAACGCUGACAUGUUACUCUCUUUCCCCCCUUGAGGGUAGUUCUGUUCUGUCCAAUUAAUCAACAGAGGAUUGAGCAUCA
B14: chr2:128501614:128501615:-_ENSMUSG00000014355_ENSMUST00000014499|mus_mus|FALSE|FALSE (ssRNA)
RNA: GGGAGUUCUACAGUCCGACGAUCAGCCACAGGGGAUUCGCCUUUGGAGAGGCUUCUGAGAUGUGCUGUCAGGGAGCUGCUAGUAGUUGCAUUCUGCAGGGUCCCUGCCUGCUCAGGGAACUUUAAAACAGCAUUCUCUUCCUCCAACAGAGGAUUGAGCAUCA

Target: T1, UNK ZnF1-3
Assay: nsRBNS (natural sequence RNA bind-n-seq); RBNS binding buffer (assumed for nsRBNS): 25 mM Tris pH 7.5, 150 mM KCl, 3 mM MgCl2, 0.01% Triton X-100, 500 ug/ml BSA, 20 U/ml SUPERase-In, 4 C; UNK is unkempt and MSI1 is Musashi-1; names of the RNAs are library labels; protein concentration not given here; high values mean tight binding

| Binder | binding signal [enrichment R] |
| --- | --- |
| B1 | 1.2 |
| B2 | 1.65 |
| B3 | 0.818 |
| B4 | 0.894 |
| B5 | 1.05 |
| B6 | 2.97 |
| B7 | 1.66 |
| B8 | 0.637 |
| B9 | 1.16 |
| B10 | 5.2 |
| B11 | 4.37 |
| B12 | 1.72 |
| B13 | 0.581 |
| B14 | 1.19 |
